TEAD-YAP block = TEAD-YAP interaction inhibition, primary screen, TEAD-YAP interaction inhibitor project, luminescence, HEK-TIYL cells; actives 1.4% (n = 640,000); inhibition, % at 9.12 µM; AID 1259422, 2018; TEAD-Gal4/YAP UAS-luciferase luminescence; in the data active = inhibition above about 32%;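 also: 0% = median of test compound wells and 100% = reference inhibitor wells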
GPR151 ag = activators of human GPR151, primary screen, cell-based, PathHunter beta-arrestin, luminescence; activation, % at 11.2 µM; actives 1% (n = 650,000); AID 1508602, 2020; PathHunter beta-arrestin GPR151 cells; in the data active = activation above about 4.9%;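 also: 0% = median of compound wells and 100% = cells with positive control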
Target sequence (Q8TDV0 whole entry, looked up): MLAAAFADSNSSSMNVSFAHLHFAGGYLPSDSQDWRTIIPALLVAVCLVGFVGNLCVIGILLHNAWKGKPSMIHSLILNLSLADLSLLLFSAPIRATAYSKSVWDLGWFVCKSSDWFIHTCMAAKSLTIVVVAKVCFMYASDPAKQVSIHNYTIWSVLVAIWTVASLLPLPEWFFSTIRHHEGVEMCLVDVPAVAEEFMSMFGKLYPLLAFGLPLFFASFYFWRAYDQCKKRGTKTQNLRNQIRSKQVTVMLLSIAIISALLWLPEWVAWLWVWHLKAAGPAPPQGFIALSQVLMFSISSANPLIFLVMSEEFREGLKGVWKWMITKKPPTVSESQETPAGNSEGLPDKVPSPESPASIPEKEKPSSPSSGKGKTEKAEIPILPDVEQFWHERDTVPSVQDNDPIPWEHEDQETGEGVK
MITF inh = MITF inhibitors, primary screen, biochemical, AlphaScreen, human; Microphthalmia-associated transcription factor (Homo sapiens), O75030; AlphaScreen MITF homodimerization, bead proximity signal; inhibition, % at 2.6 µM; actives 0.91% (n = 650,000); AID 1259374, 2018; in the data active = inhibition above about 50%;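 also: 0% = vehicle wells with protein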
FBW7 activator = FBW7 E3 ligase activators, primary screen, biochemical, AlphaScreen, human. F-box/WD repeat-containing protein 7 (Homo sapiens), Q969H0. AlphaScreen FBW7–phospho-cyclin E peptide binding, activator screen. normalized activity (activation), % at 26.1 µM. actives 0.13% (n = 650,000); in the data active = normalized activity above about 1.9%;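 also: purified mutant Fbw7 with reduced substrate affinity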
GPR151 conf act = GPR151 activators, triplicate retest, confirmation, cell-based, PathHunter beta-arrestin, luminescence; shares compounds with GPR151 ag; GPR151 PathHunter beta-arrestin cells, 90 min; % of EA-reagent control over plate median; activation, % at 11.2 µM; 6,700 tested, under 10 active; AID 1508609, 2020;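 active = mean percent activation across replicates above the confirmation screen cutoff of 4.91%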
GPR119 ag = GPR119 activators in beta-arrestin cells, counter-screen for GPR151 activator project, cell-based, PathHunter beta-arrestin, luminescence, triplicate; shares compounds with GPR151 ag; 90 min; 0 = compound-well median, 100 = enzyme-acceptor control; activation, % at 11.2 µM; actives 0.3% (n = 6,700); AID 1508611, 2020;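 active = mean percent activation in the counterscreen above 29.09%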;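 also: counterscreen on off-target GPR119 to flag nonselective hits from the GPR151 activator screen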
The depositor's hits bear a star; ! = not confirmed by another sample. Compounds with a hit are over-represented: about 3.5% of the library has one in this group of screens.

For COc1cccc(C2NC(=S)NC(C)=C2C(=O)N(C)C)c1OC (stereo unspecified) the results were TEAD-YAP block -9, GPR151 ag 0, MITF inh -5 and FBW7 activator 0.
For CC(C)OC(=O)c1cccc(C(=O)Oc2ccc(Br)cc2)n1 the results were TEAD-YAP block 13, GPR151 ag 6.7*, MITF inh 8, FBW7 activator 0, GPR151 conf act -1 and GPR119 ag -8.
Screening COc1ccccc1C1CC(=O)Nc2c1ccc1c(O)cccc21 (stereo unspecified) returned TEAD-YAP block 7, GPR151 ag 0, MITF inh 13 and FBW7 activator 0.
`Cc1nc2sccn2c1CN1CCCC(CO)(Cc2cccc(Cl)c2)C1` (stereo unspecified) gave TEAD-YAP block 42*, GPR151 ag 5.0*, MITF inh 0, FBW7 activator 0, GPR151 conf act 0 and GPR119 ag 14.
Screening CC12C=CC(CO)(O1)C1C(=O)N(c3ccc([N+](=O)[O-])cc3)C(=O)C12 (stereo unspecified) returned TEAD-YAP block -11, GPR151 ag 0, MITF inh -3 and FBW7 activator 0.
`CCN(CC)c1ccc(C(=O)NCCc2ccccc2)cc1` gave TEAD-YAP block -47, GPR151 ag 7.0*, MITF inh 6, FBW7 activator 0, GPR151 conf act 0 and GPR119 ag 7.
For COc1ccc2c(CNC3CCCC(C)C3C)c(C(=O)O)n(Cc3ccc(C)cc3)c2c1 (stereo unspecified) the results were TEAD-YAP block 11, GPR151 ag 4.9*, MITF inh 10, FBW7 activator 0, GPR151 conf act 0 and GPR119 ag 0.
For CCCCCCCC1=NN2C(=N)/C(=C/c3ccc(N(C)C)cc3)C(=O)N=C2S1 the results were TEAD-YAP block -3, GPR151 ag 5.7*, MITF inh 17, FBW7 activator 0, GPR151 conf act 0 and GPR119 ag 12.
`COc1ccc2nccnc2c1[N+](=O)[O-]` gave TEAD-YAP block -3, GPR151 ag 13*, MITF inh -6, FBW7 activator 0, GPR151 conf act 1 and GPR119 ag -4.
Screening O=C1CC(c2nnc(Cc3ccccc3Cl)o2)CN1c1ccccc1 (stereo unspecified) returned TEAD-YAP block 6, GPR151 ag 5.5*, MITF inh -12, FBW7 activator 0, GPR151 conf act 0 and GPR119 ag -10.
Cc1cccc(NC(c2ccccc2F)c2ccc3cccnc3c2O)n1 (stereo unspecified) was read as TEAD-YAP block 24, GPR151 ag -1, MITF inh 6 and FBW7 activator 0.
CCSc1nc2sccn2c(=O)c1C(=O)Nc1cc(C(C)(C)C)nn1C was read as TEAD-YAP block -4, GPR151 ag 5.0*, MITF inh 6, FBW7 activator 0, GPR151 conf act 1 and GPR119 ag 3.
`CCOc1ccc(NC(=O)CC2Sc3ccc(C(F)(F)F)cc3NC2=O)c([N+](=O)[O-])c1` (stereo unspecified) gave TEAD-YAP block -2, GPR151 ag 5.0*, MITF inh 9, FBW7 activator 0, GPR151 conf act 0 and GPR119 ag 8.
Screening COc1ccc(C)cc1NS(=O)(=O)c1ccc(SC)cc1 returned TEAD-YAP block 8, GPR151 ag 0, MITF inh 23 and FBW7 activator 0.
COc1ccc(NC(=O)CCC2CCCCC2)c([N+](=O)[O-])c1 was read as TEAD-YAP block -57, GPR151 ag 6.5*, MITF inh 23, FBW7 activator 0, GPR151 conf act 0 and GPR119 ag -9.
Screening COc1ccc(CNC(=O)c2c(Cl)cccc2Cl)cc1 returned TEAD-YAP block -2, GPR151 ag 5.7*, MITF inh -3, FBW7 activator 0, GPR151 conf act 1 and GPR119 ag 10.
`COc1cc(C(=O)Nc2nc3ccc(Br)cc3s2)cc(OC)c1OC` gave TEAD-YAP block 2, GPR151 ag -2, MITF inh -8 and FBW7 activator 0.
`CC(C)(C)c1ccc(OCCN2C(=O)C(=O)c3ccccc32)cc1` gave TEAD-YAP block 11, GPR151 ag 5.4*, MITF inh 20, FBW7 activator 0, GPR151 conf act 0 and GPR119 ag 10.
`O=C(CCN1C(=O)/C(=C\c2ccco2)SC1=S)Nc1ccc([N+](=O)[O-])cc1O` gave TEAD-YAP block 6, GPR151 ag 1, MITF inh 4 and FBW7 activator 0.
CCN1C(=O)[C@H]2[C@H]3[C@H](O)[C@H](O)C/C(=N\OCC(C)C)[C@@H]3CC[C@H]2C1=O was read as GPR151 ag 6.6*, MITF inh 14, FBW7 activator 0, GPR151 conf act 0 and GPR119 ag 12.
Screening Cn1c(=O)c2c(nc(Cl)n2CC(=O)NCc2ccccc2)n(C)c1=O returned TEAD-YAP block 12, GPR151 ag 6.5*, MITF inh 15, FBW7 activator 0, GPR151 conf act 0 and GPR119 ag 7.
For Cc1cc(NC(=O)c2ccc3c(c2)C(=O)N(c2ccc([N+](=O)[O-])cc2)C3=O)no1 the results were TEAD-YAP block 8, GPR151 ag 5.7*, MITF inh 7, FBW7 activator 0, GPR151 conf act -1 and GPR119 ag 3.
Screening NNC(=O)c1ccc2cc(C(=O)NN)ccc2c1 returned TEAD-YAP block 0, GPR151 ag 0, MITF inh 10 and FBW7 activator 0.
For Cc1ccc(C)c(CN2CCc3nnc(CCNC(=O)COc4ccccc4)n3CC2)c1 the results were TEAD-YAP block 15, GPR151 ag 8.8*, MITF inh 6, FBW7 activator 0, GPR151 conf act 1 and GPR119 ag 6.
CCOc1ccc(C(Nc2cc(C)ccn2)c2ccc3ccc(C)nc3c2O)cc1OCC (stereo unspecified) was read as TEAD-YAP block 17, GPR151 ag 0, MITF inh 15 and FBW7 activator 0.
CCCCC(=O)Nc1nnc(SCC(=O)Nc2ccc3c(c2)OCO3)s1 was read as TEAD-YAP block -20, GPR151 ag 1, MITF inh 0 and FBW7 activator 0.
`O=C(CN(Cc1ccccc1)S(=O)(=O)c1ccc(Cl)cc1)N1CCCC1` gave TEAD-YAP block -4, GPR151 ag 0, MITF inh 17 and FBW7 activator 1.

From PubChem
